{"source": "PubChem BioAssay AID731", "about": "(The Scripps Research Institute Molecular Screening Center, 2007)", "note": "In all, about 200,000 compounds went through this assay and about 520 (0.26%) were called active. Many of the other results were omitted from the sample, so actives are more common in it than they were. A number with no mark means an inactive call. Cut-off read from the data, not from the text of the source: active = activation above about 23%; inactive = the rest."}
{"biological_target": "Peroxisome proliferator-activated receptor gamma (Homo sapiens) (UniProt P37231)", "sequence (P37231 whole entry, looked up)": "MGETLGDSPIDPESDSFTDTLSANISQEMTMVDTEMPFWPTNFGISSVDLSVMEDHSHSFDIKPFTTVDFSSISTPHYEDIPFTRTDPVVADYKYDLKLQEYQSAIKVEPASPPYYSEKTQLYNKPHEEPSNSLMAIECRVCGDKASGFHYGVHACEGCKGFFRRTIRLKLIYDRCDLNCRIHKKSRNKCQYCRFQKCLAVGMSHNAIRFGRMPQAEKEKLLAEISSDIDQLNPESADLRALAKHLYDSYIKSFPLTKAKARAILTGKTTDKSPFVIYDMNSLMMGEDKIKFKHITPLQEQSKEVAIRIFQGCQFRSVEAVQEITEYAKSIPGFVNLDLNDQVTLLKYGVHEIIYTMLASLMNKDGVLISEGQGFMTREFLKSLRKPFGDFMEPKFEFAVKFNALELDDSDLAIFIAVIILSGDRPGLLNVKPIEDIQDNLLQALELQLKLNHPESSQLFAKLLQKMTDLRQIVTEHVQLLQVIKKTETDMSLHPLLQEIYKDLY", "test": "enhancers of SRC-3 binding to PPARgamma – biochemical, primary screen (AID 731);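 note: 0% = DMSO and 100% = reference agonist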", "conditions": "biochemical PPARgamma/SRC-3 coactivator recruitment assay; at 8 µM; hits give high values"}
{"smiles": "Cc1ccc(NC(=O)c2sc3nc(N)c(C#N)cc3c2N)cc1", "activation": "1.84%"}
{"smiles": "COC(=O)CCc1sc(Nc2ccc(Br)cc2)nc1-c1ccc(OC)cc1", "activation": "4.66%"}
{"smiles": "CCc1cc(C(=O)OC)c(NC(=O)CC2Sc3ccc(C(F)(F)F)cc3NC2=O)s1", "note": "(centres undefined)", "activation": "-4.95%"}
{"smiles": "CN(C)c1ccc(C(CC(=O)O)C(=O)O)cc1", "note": "(centres undefined)", "activation": "5.46%"}
{"smiles": "C=CCC(CC=C)(C(N)=O)c1ccccc1", "activation": "-2.8%"}
{"smiles": "N/C(=N\\OC(=O)c1ccc([N+](=O)[O-])cc1)c1ccccn1", "activation": "-2.22%"}
{"smiles": "Cc1cccc2cc(C#N)c(N3CCCC3)nc12", "activation": "-13.8%"}
{"smiles": "Cc1ccccc1-c1n[nH]c(=S)n1C", "activation": "2.22%"}
{"smiles": "O=C(Cn1c(N2CCN(C/C=C/c3ccccc3)CC2)nc2ccccc21)c1ccccc1", "activation": "6.67%"}
{"smiles": "CC(C)C(c1nnnn1C(C)(C)C)N1CCN(Cc2cccnc2)CC1", "note": "(centres undefined)", "activation": "4.42%"}
{"smiles": "COC(=O)c1cc(C(=O)OC)cc(N2C(=O)CC(N3CCN(c4ccccc4)CC3)C2=O)c1", "note": "(centres undefined)", "activation": "-12.5%"}
{"smiles": "Cn1nnnc1SCC(=O)Nc1nc2ccccc2s1", "activation": "-4.08%"}
{"smiles": "COc1ccccc1CCNC(=O)CSc1nnc2ccc(-c3cccnc3)nn12", "activation": "2.38%"}
{"smiles": "O=C(/C=C/Nc1ccccc1)c1cnc(-c2ccccc2)s1", "activation": "-4.1%"}
{"smiles": "CN1CCC(OC(=O)COc2ccc(Cl)cc2Cl)CC1", "activation": "-2.65%"}
{"smiles": "COc1ccc(/C=C/C(=O)NC(=S)NN2CCCCC2c2cccnc2)cc1", "note": "(centres undefined)", "activation": "-0.5%"}
{"smiles": "Cc1c(Cc2ccccc2)c(=O)oc2cc(OCC(N)=O)ccc12", "activation": "1.07%"}
{"smiles": "CC(OC(=O)CNS(=O)(=O)/C=C/c1ccccc1)C(=O)Nc1ccc(S(=O)(=O)N2CCCC2)cc1", "note": "(centres undefined)", "activation": "-1.83%"}
{"smiles": "Cc1cc(C)c2nc(N3CCCC3)c(C#N)cc2c1", "activation": "-3.43%"}
{"smiles": "CCC(C)N(C)C1CCN(C(=S)Nc2ccc(OC)cc2)CC1", "note": "(centres undefined)", "activation": "-0.62%"}
{"smiles": "CCn1c(=O)cc(SCC(=O)NCc2ccc3c(c2)OCO3)c2ccccc21", "activation": "31.8% (active)"}
{"smiles": "Cc1nc2ccccc2cc1OCc1ccc(F)cc1", "activation": "4.08%"}
{"smiles": "CCn1c(C(C)C)n[nH]c1=S", "activation": "1.32%"}
{"smiles": "O=S(=O)(NC1CCCCC1)c1ccc(F)c2ccccc12", "activation": "7.29%"}
{"smiles": "Cc1cc(O)c(NC(=O)c2ccc(C)c([N+](=O)[O-])c2)cc1C", "activation": "-0.67%"}
{"smiles": "COC(=O)Cc1ccc(NC(=S)NCc2ccco2)cc1", "activation": "-0.79%"}
{"smiles": "CC(=O)n1cc([C@@H]2C=C(C(=O)N3CCN(Cc4ccc5c(c4)OCO5)CC3)O[C@H](OCc3ccc(CO)cc3)C2)c2ccccc21", "activation": "-1.58%"}
{"smiles": "COc1ccc2c(Cl)c(-c3nnco3)sc2c1", "activation": "33.2% (active)"}
{"smiles": "CCc1nnc(NC(=O)[C@@H](NC(=O)c2cccc(C)c2)C(C)C)s1", "activation": "-2.92%"}
{"smiles": "CC(C)(C)c1ccc(/C=C/C(=O)Nc2ncccn2)cc1", "activation": "-0.41%"}
{"smiles": "COc1cccc(NC(=O)CN(C)CC(=O)Nc2ccc3c(c2)CCC3)c1", "activation": "0.47%"}
{"smiles": "c1ccc(Cc2cc[n+](Cc3ccccc3)cc2)cc1", "activation": "1.56%"}
{"smiles": "NS(=O)(=O)c1ccc(NC(=O)COC(=O)CCc2c[nH]c3ccccc23)cc1", "activation": "1.02%"}
{"smiles": "Cc1ccccc1N/C(SCc1ccc(Cl)cc1)=C(/C#N)C(N)=O", "activation": "-0.24%"}
{"smiles": "COCCNC(=O)CCCn1c(=O)c2ccccc2n(Cc2cccc([N+](=O)[O-])c2)c1=O", "activation": "2.44%"}
{"smiles": "CCOc1ccc(Br)cc1S(=O)(=O)Nc1cccc(S(=O)(=O)N(CC)CC)c1", "activation": "-0.46%"}
{"smiles": "O=C(O)Cc1sc(-c2ccccc2)nc1-c1cccs1", "activation": "25.3% (active)"}
{"smiles": "CCNCCC(=O)N1c2ccccc2Sc2ccc(NC(=O)OCC)cc21", "activation": "-12.4%"}
{"smiles": "CCc1nnc(NS(=O)(=O)c2ccc(NC(=S)NC(=O)/C=C/c3cccs3)cc2)s1", "activation": "22.6% (active)"}
{"smiles": "O=C(/C=C/c1cn(-c2ccccc2)nc1-c1ccc2c(c1)OCCO2)NCCCN1CCOCC1", "activation": "5.25%"}
{"smiles": "CCOc1ccc(/C=N/NC(=O)C(C)Sc2ccccn2)cc1OCC", "note": "(centres undefined)", "activation": "4.85%"}
{"smiles": "O=C(Nc1cccc(C(F)(F)F)c1)c1cnccn1", "activation": "12.3%"}
{"smiles": "Cc1ccc(NC(=O)OCc2cncs2)cc1", "activation": "3.15%"}
{"smiles": "Cc1cccc(OP(=O)(Nc2c(C)n(C)n(-c3ccccc3)c2=O)Oc2cccc(C)c2)c1", "activation": "2.47%"}
{"smiles": "Cc1cccc(N2C(=O)CC(SC(N)=Nc3ccccc3)C2=O)c1", "note": "(centres undefined)", "activation": "-7.93%"}
{"smiles": "COc1ccc(-c2nnco2)cc1OC", "activation": "-2.7%"}
{"smiles": "O=C(Cc1ccccc1)NNS(=O)(=O)c1ccc([N+](=O)[O-])cc1", "activation": "1.7%"}
{"smiles": "COc1ccc(C(CC(=O)Nc2ccc(C)cc2)NC(=O)C(F)(F)F)cc1", "note": "(centres undefined)", "activation": "1.26%"}
{"smiles": "COc1ccc(/C(O)=C2\\C(=O)C(=O)N(Cc3ccco3)C2c2ccc(OC)cc2OC)cc1", "note": "(centres undefined)", "activation": "8.22%"}
{"smiles": "CCOc1ccc(NC(=O)CCC(=O)n2nc(C)cc2C)cc1", "activation": "19.2%"}
{"smiles": "N#C/C(=C(\\O)C(F)(F)F)c1nnc2n1CCCCC2", "activation": "-0.75%"}
{"smiles": "Cc1cnc(C(=O)N2CCCC(C(=O)c3ccc(C(F)(F)F)cc3)C2)cn1", "note": "(centres undefined)", "activation": "-0.94%"}
{"smiles": "COCCN(C(=O)CCC(=O)Nc1nccs1)C(C(=O)NC(C)(C)C)c1ccc(Cl)cc1", "note": "(centres undefined)", "activation": "8.27%"}
{"smiles": "CN1CCN(c2ccc(S(=O)(=O)Nc3ccccc3)cc2[N+](=O)[O-])CC1", "activation": "8.11%"}
{"smiles": "[O-][n+]1onc2c1CCc1[nH]c(-c3ccccc3)nc1-2", "activation": "0.76%"}
{"smiles": "Brc1ccc(C2CC(c3ccccc3)=Nc3ccccc3N2)cc1", "note": "(centres undefined)", "activation": "0.93%"}
{"smiles": "CCOC(=O)c1sc(-c2cccc([N+](=O)[O-])c2)cc1N", "activation": "10%"}
{"smiles": "COc1cccc(NC(=O)c2ccc(S(=O)(=O)N(C)C)cc2)c1", "activation": "-1.26%"}
{"smiles": "Cn1c(C(=O)OC(C(=O)NC2CCCCC2)c2ccccn2)cc2sccc21", "note": "(centres undefined)", "activation": "0.71%"}
{"smiles": "Cc1cccc(OCc2ccc(C(=O)Nc3ccc(F)cc3)cc2)c1", "activation": "-4.26%"}
{"smiles": "CN(C)c1ccc(N/C=C/C(=O)C(F)(F)F)cc1", "activation": "23.6% (active)"}
{"smiles": "CCCCCOc1ccc(/C=C/C(=O)NCCc2nc3ccccc3[nH]2)cc1OC", "activation": "0.87%"}
{"smiles": "Cc1cc(C)cc(C(=O)N(CCc2ccccc2)C2=CC3CCC(C2)N3C)c1", "note": "(centres undefined)", "activation": "0.55%"}
{"smiles": "COc1cc(/C=C/C2=CC(C)(C)NC(=S)N2)cc(OC)c1OC", "activation": "-3.19%"}
{"smiles": "CCS(=O)(=O)Nc1cccc(-c2cc(-c3ccccc3)c3cc(C)ccc3n2)c1", "activation": "-3.81%"}
{"smiles": "Cc1ccccc1C1=N/C(=C/c2cccnc2)C(=O)O1", "activation": "5.51%"}
{"smiles": "COc1cccc(NC(=O)Cn2c3ccccc3c3nc4n(c(=O)c32)CCS4)c1", "activation": "3.77%"}
{"smiles": "CCOC(=O)C1CCN(C(=O)CSc2cc(=O)n(C)c3ccccc23)CC1", "activation": "63.4% (active)"}
{"smiles": "Cn1c(=O)cc(SCC(=O)N2CCN(C(=O)c3ccco3)CC2)c2ccccc21", "activation": "82.2% (active)"}
{"smiles": "Cc1cccc(NC(=O)c2cc([N+](=O)[O-])ccc2N2CCN(C)CC2)c1", "activation": "4.61%"}
{"smiles": "COc1cc(C(=S)N2CCOCC2)cc(OC)c1OC(=O)c1cc([N+](=O)[O-])c(C)c([N+](=O)[O-])c1", "activation": "27.4% (active)"}
{"smiles": "CCOc1cc(/C=N/NC(=O)c2ccc(CSc3nncn3C)cc2)ccc1OCC(=O)N1CCOCC1", "activation": "-1.91%"}
{"smiles": "CCCC(c1nnnn1C(C)(C)C)N1CCN(Cc2ccccc2)CC1", "note": "(centres undefined)", "activation": "0.32%"}
{"smiles": "O=C(CSCc1ccc(Cl)cc1)N1CCCCC1", "activation": "7.11%"}
{"smiles": "O=C(CN1C(=O)NC2(CCCC2)C1=O)Nc1ccc(F)c(F)c1F", "activation": "0.63%"}
{"smiles": "COc1ccc(S(=O)(=O)N2CCOCC2)c(C)c1C", "activation": "13.6%"}
{"smiles": "COc1cc(C)c(S(=O)(=O)N2CCOCC2)c(C)c1C", "activation": "-6.91%"}
{"smiles": "CN(C)c1ccc(C(=S)N2CCN(C(=S)Nc3ccc(Cl)cc3)CC2)cc1", "activation": "2.08%"}
{"smiles": "O=C(Oc1ccccc1)Oc1ccc2c(c1)oc(=O)c1ccccc12", "activation": "57.2% (active)"}
{"smiles": "CC(C)[C@H](NC(=O)c1ccc(F)cc1)C(=O)OCC(=O)NC(=O)c1cccn1C", "activation": "1.86%"}
{"smiles": "CC(C)Cn1c(N2CCN(C(=O)/C=C/c3ccccc3)CC2)nc2ccccc21", "activation": "9.26%"}
{"smiles": "O=C(O)COc1ccc(/C=N/O)cc1Br", "activation": "3.92%"}
{"smiles": "COc1cc(CNCCN(C)C)ccc1OCc1c(F)cccc1Cl", "activation": "2.34%"}
{"smiles": "Cc1ccccc1NC(=O)C(C)c1ccc(-c2ccccc2)c(F)c1", "note": "(centres undefined)", "activation": "-1.23%"}
{"smiles": "NS(=O)(=O)c1cc(C(=O)NCCOc2ccccc2)c(Cl)cc1Cl", "activation": "-1.64%"}
{"smiles": "COc1cc(NS(=O)(=O)c2ccc(NC(=O)CN3C(=O)c4ccccc4C3=O)cc2)ncn1", "activation": "4.24%"}
{"smiles": "CC(=O)Oc1ccc2c(C)c(CC(C)O)c(=O)oc2c1", "note": "(centres undefined)", "activation": "-4.46%"}
{"smiles": "CCc1ccc(NC(=O)C(=O)N/N=C(\\C)CC(=O)NCCOC)cc1", "activation": "0.12%"}
{"smiles": "O=C(NCc1ccco1)c1cc(-c2cccnc2)nc2ccc(Cl)cc12", "activation": "7.42%"}
{"smiles": "CCCCC1N2CC3([N+](=O)[O-])CN1CC([N+](=O)[O-])(C2)C3(C)C", "note": "(centres undefined)", "activation": "3.26%"}
{"smiles": "Cc1ccc2[nH]c3c(=O)n(Cc4ccccn4)cnc3c2c1", "activation": "8.8%"}
{"smiles": "O=C(C1=C[C@H](c2ccc(C(F)(F)F)cc2)C[C@H](OCc2ccc(CO)cc2)O1)N1CCN(Cc2ccccc2)CC1", "activation": "5.31%"}
{"smiles": "COc1ccc(N2CCN(CCCNC(=O)C3CCN(S(=O)(=O)N4CCOCC4)CC3)CC2)cc1", "activation": "-2.17%"}
{"smiles": "Cc1nc(N2CCOCC2)c2c(C)c(C(=O)Nc3ccc(C(F)(F)F)cc3)sc2n1", "activation": "6.42%"}
